Compound activity deposited in PubChem by several laboratories.
The list is not random: actives were taken first. Their share in the collection is about 3.5%.
BoNT F protease: BoNT F light chain protease inhibition; 360,000 tested, 0.22% active; Multiplex microsphere protease cleavage assay, flow cytometry; inhibition, % at 10 µM; in the data active = inhibition above about 35%, passing the limit was not always enough; inconclusive = no clear call, values can overlap the other calls; also: plate controls were buffer without enzyme for full effect and enzyme alone for no effect
BJeLR lethal: BJeLR cell viability loss; inhibition, % (concentration not given with the values); BJeLR (HRASV12) viability, CellTiter-Glo ATP luminescence, 48 h; 300,000 tested, 0.17% active; AID 1554; in the data active = inhibition above about 50%; inconclusive = no clear call, values can overlap the other calls
Anthrax LF prot: anthrax lethal factor protease inhibition; multiplex microsphere protease cleavage assay, LF; inhibition, % at 10 µM; 360,000 tested, 0.12% active; AID 588501; also: plate controls were buffer without enzyme for full effect and enzyme alone for no effect
Target sequence (P15917 whole entry, looked up): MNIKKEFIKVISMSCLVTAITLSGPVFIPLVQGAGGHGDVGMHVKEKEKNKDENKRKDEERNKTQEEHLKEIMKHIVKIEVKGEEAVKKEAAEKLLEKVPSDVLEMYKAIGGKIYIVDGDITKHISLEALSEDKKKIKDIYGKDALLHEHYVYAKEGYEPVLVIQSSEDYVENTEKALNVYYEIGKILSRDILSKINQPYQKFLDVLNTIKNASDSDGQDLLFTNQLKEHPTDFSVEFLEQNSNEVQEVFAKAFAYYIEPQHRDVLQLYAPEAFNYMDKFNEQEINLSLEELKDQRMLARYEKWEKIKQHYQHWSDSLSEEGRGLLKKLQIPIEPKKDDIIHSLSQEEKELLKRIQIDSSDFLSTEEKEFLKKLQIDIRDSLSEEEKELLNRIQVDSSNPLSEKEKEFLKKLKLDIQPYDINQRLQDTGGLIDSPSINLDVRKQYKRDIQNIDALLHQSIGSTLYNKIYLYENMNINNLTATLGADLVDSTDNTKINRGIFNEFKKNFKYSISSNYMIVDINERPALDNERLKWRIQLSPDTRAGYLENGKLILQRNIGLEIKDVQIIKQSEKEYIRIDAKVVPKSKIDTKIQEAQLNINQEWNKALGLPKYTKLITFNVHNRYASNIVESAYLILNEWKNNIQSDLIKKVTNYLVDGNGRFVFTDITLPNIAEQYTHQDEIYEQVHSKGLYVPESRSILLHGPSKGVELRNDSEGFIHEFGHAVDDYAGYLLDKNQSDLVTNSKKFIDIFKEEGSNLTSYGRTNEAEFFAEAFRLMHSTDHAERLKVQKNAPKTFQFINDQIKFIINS
Bead autofluor: compound fluorescence in toxin protease inhibitor counterscreen; compound autofluorescence counterscreen, microsphere flow cytometry; hits give high values; fluorescence intensity (no concentration beside the values); 360,000 tested, 3.1% active; in the data active = fluorescence intensity above about 16000; inconclusive = no clear call, values can overlap the other calls
BoNT A protease: BoNT A light chain protease inhibition | multiplex microsphere protease substrate cleavage, flow cytometry | inhibition, % at 10 µM | 360,000 tested, 0.17% active; also: plate controls were buffer without enzyme for full effect and enzyme alone for no effect
* marks the source's active call; other numbers are inactive results; ! = not active in a repeat. Rule as the data show it, unless noted: active = inhibition above about 30%; inconclusive = no clear call, values can overlap the other calls; inactive = below that.

For COc1ccc(CC(C(=O)Nc2cc(C)ccc2C)/C(N)=N/O)cc1 (stereo not drawn) the results were BoNT F protease -0.9, BJeLR lethal 7.0, Anthrax LF prot -1.9, Bead autofluor 16939* and BoNT A protease -0.8.
Screening C/C(=N/NC(=O)c1ccc(C(C)(C)C)cc1)c1ccccn1 returned BoNT F protease -9.1, BJeLR lethal -4.7, Anthrax LF prot 2.1, Bead autofluor 4095 and BoNT A protease -6.8.
For O=C(CN(Cc1ccc(F)cc1)C(=O)CNS(=O)(=O)c1ccccc1)NCC1CCCO1 (stereo not drawn) the results were BoNT F protease -1.1, BJeLR lethal -8.4, Anthrax LF prot -2.2, Bead autofluor 5441 and BoNT A protease -0.2.
Cc1ccc(C2C(=O)N(C3CCCC3)CC(=O)N2C2CCCCC2)cc1 (stereo not drawn) was read as BoNT F protease 0.5, BJeLR lethal -0.5, Anthrax LF prot -4.3, Bead autofluor 18594* and BoNT A protease 2.4.
O=C(Nc1c(Cl)cccc1Cl)c1cc(=O)n(Cc2ccccc2)c(=O)[nH]1 was read as BoNT F protease -0.6, BJeLR lethal 5.1, Anthrax LF prot 1.7, Bead autofluor 21337* and BoNT A protease inconclusive.
Cc1ccc(OCc2ccc(C(=O)Nc3c(C)nn(Cc4c(F)c(F)c(F)c(F)c4F)c3C)o2)c([N+](=O)[O-])c1 was read as BoNT F protease -2.0, BJeLR lethal 1.7, Anthrax LF prot -0.6, Bead autofluor 23883* and BoNT A protease -0.3.
COc1ccc(CNC(=O)CSc2nnc(-c3ccc(NC(C)=O)cc3)n2C)cc1 was read as BoNT F protease 2.9, BJeLR lethal -1.6, Anthrax LF prot -6.6, Bead autofluor 17726* and BoNT A protease 4.6.
Screening O=C(O)CCc1ccc(-c2ccccc2)n1CC1CCCO1 (stereo not drawn) returned BoNT F protease 4.6, BJeLR lethal -0.4, Anthrax LF prot -1.6, Bead autofluor 4790 and BoNT A protease -0.6.
For NS(=O)(=O)c1ccc(CCNC(=O)[C@@H]2CCCN2S(=O)(=O)c2ccccc2F)cc1 the results were BoNT F protease -6.6, BJeLR lethal -5.4, Anthrax LF prot -8.8, Bead autofluor 5880 and BoNT A protease -0.2.
`CC1(C)NC(=O)N(CC(O)CN2C(=O)NC(C)(C)C2=O)C1=O` gave BoNT F protease 0.1, BJeLR lethal 7.5, Anthrax LF prot -1.9, Bead autofluor 23204* and BoNT A protease -0.2.
Screening CCc1ccccc1-n1c(-c2ccncc2)n[nH]c1=S returned BoNT F protease -1.8, BJeLR lethal -4.0, Anthrax LF prot -2.9, Bead autofluor 22962* and BoNT A protease -2.1.
For CCCN1CCN(C(c2cc3cc(OCC)ccc3[nH]c2=O)c2nnnn2C2CCCCC2)CC1 (stereo not drawn) the results were BoNT F protease 4.7, BJeLR lethal 1.2, Anthrax LF prot -1.5, Bead autofluor 22710* and BoNT A protease inconclusive.
O=C(NCCCNCc1ccccc1)c1ccccn1 was read as BoNT F protease -9.0, BJeLR lethal 1.7, Anthrax LF prot 1.5, Bead autofluor 24330*! and BoNT A protease -0.4.
`O=Nc1c2cc(-c3ccccc3)[nH]nc-2c2ccccc12` gave BoNT F protease -3.8, BJeLR lethal 68.7*, Anthrax LF prot 0.0, Bead autofluor 2153 and BoNT A protease 0.1.
Cc1ccc(O)c(NC(=S)NC(=O)c2ccccc2Cl)c1 was read as BoNT F protease 38.1*, BJeLR lethal -5.3, Anthrax LF prot 2.2, Bead autofluor 4657 and BoNT A protease 2.8.
CN(C)CCCNC(=O)OC1CC2CC1[C@H]1CCCCN1C2=O (stereo partly drawn) was read as BoNT F protease 1.3, Anthrax LF prot 2.0, Bead autofluor 4937 and BoNT A protease 0.9.
COc1cccc(C(=O)N2CCC[C@@H]2C(=O)N2CCC[C@H]2C(=O)NCc2ccncc2)c1 was read as BoNT F protease -9.8, Anthrax LF prot 7.1, Bead autofluor 5663 and BoNT A protease -0.4.
For CSc1ccc(S(=O)(=O)NCc2ccccc2Cl)cc1 the results were BoNT F protease -9.3, BJeLR lethal 5.5, Anthrax LF prot -4.5, Bead autofluor 11002 and BoNT A protease -1.9.
CC(=O)n1nc(-c2ccc(Cl)cc2)nc1NCc1ccco1 was read as BoNT F protease -5.2, BJeLR lethal 1.7, Anthrax LF prot -1.0, Bead autofluor 21596* and BoNT A protease -3.4.
C/C(CC(O)c1ccc2ccccc2n1)=N/O (stereo not drawn) was read as BoNT F protease -0.3, BJeLR lethal -0.2, Anthrax LF prot -1.1, Bead autofluor 20613* and BoNT A protease 0.6.
Screening O=C(Nc1ccccc1C(=O)N1CCOCC1)c1ccc(Br)cc1 returned BoNT F protease -5.2, BJeLR lethal 3.8, Anthrax LF prot -4.3, Bead autofluor 5991 and BoNT A protease 0.4.
For CCN(CCc1ccccc1)c1ccc2c(c1)C1CC2CCN1Cc1ccccc1 (stereo not drawn) the results were BoNT F protease -6.8, Anthrax LF prot -3.3, Bead autofluor 3910 and BoNT A protease -0.6.
Screening N#Cc1cccc(NC(=O)c2cc(C3CCCCN3C(=O)c3cccs3)on2)c1 (stereo not drawn) returned BoNT F protease -5.5, Anthrax LF prot -7.6, Bead autofluor 4047 and BoNT A protease -0.8.
CCOc1ccc(Oc2cc(C)nc(SC)n2)nn1 was read as BoNT F protease -11.1, BJeLR lethal -15.5, Anthrax LF prot 1.8, Bead autofluor 3616 and BoNT A protease -0.6.
`CCn1cc([N+](=O)[O-])c(C(=O)Nc2ccc(Cn3nc(C)cc3C)cc2)n1` gave BoNT F protease -6.7, BJeLR lethal 5.8, Anthrax LF prot -2.4, Bead autofluor 10112 and BoNT A protease -0.2.
COc1cc(CN2CCC(C(=O)N3CCN(c4ccccc4F)CC3)CC2)cc(OC)c1OC was read as BoNT F protease -3.3, BJeLR lethal -3.2, Anthrax LF prot -2.0, Bead autofluor 16517* and BoNT A protease -1.3.
O=C(NC(=S)Nc1ccc(O)cc1)c1ccccc1Cl was read as BoNT F protease 0.2, BJeLR lethal -1.2, Anthrax LF prot -1.6, Bead autofluor 3528 and BoNT A protease -0.3.
For COc1ccc(C(=O)NCCc2nnc(SCC(=O)Nc3ccccc3C(C)C)n2C)cc1 the results were BoNT F protease 0.3, BJeLR lethal -18.2, Anthrax LF prot -3.2, Bead autofluor 20025* and BoNT A protease 0.1.
Screening COc1cccc(/C=N/Nc2ncnc3scc(-c4ccccc4)c23)c1O returned BoNT F protease -2.0, BJeLR lethal 70.1*, Anthrax LF prot 0.2, Bead autofluor 2750 and BoNT A protease 5.1.
For Cc1nn(C)cc1C1C2=C(CC(C)(C)CC2=O)N(c2ccccc2)C2=C1C(=O)CC(C)(C)C2 the results were BoNT F protease -7.1, BJeLR lethal 5.2, Anthrax LF prot 4.0, Bead autofluor 3433 and BoNT A protease 0.4.
`O=C(c1ccc([N+](=O)[O-])s1)N1CCN(c2ncccn2)CC1` gave BoNT F protease 3.7, Anthrax LF prot -6.3, Bead autofluor 4026 and BoNT A protease 0.1.
Screening CC(C)c1ccc(NC(=O)C[n+]2ccn(C3=C([O-])c4ccccc4C3=O)c2)cc1 returned BoNT F protease -5.7, BJeLR lethal -2.9, Anthrax LF prot -4.5, Bead autofluor 4399 and BoNT A protease -1.2.
Screening COC(CN(C(=O)CCl)C(C(=O)NC1CCCCC1)c1ccc(C)cc1)OC (stereo not drawn) returned BoNT F protease -13.0, BJeLR lethal 4.8, Anthrax LF prot -4.1, Bead autofluor 2721 and BoNT A protease -0.3.
